Assay outcomes: PubChem BioAssay, National Center for Advancing Translational Sciences (NCATS)
KDM5B inh = KDM5B demethylase inhibition; KDM5B demethylase, FDH-coupled NADH fluorescence (FDH is formaldehyde dehydrogenase); AID 1347165; Potency, µM (top dose mostly 57.7 µM), actives largely listed as inhibitors; hit rate 2.6% among 220,000; active = well fitted inhibition curve with a large enough effect; also: nearly all actives have a fitted effect of over 70% in size
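Compound dilutions met 200 nM (final) KDM5BΔAP for 10 min at room temperature before substrate addition. The substrate mix held 12.5 µM H3K4me3 with cofactors 25 µM α-ketoglutarate and 50 µM Fe²⁺. NADH signal gain over 30 min defined activity.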
Hits are given with their value; i = inactive; ! = not active in a repeat. Many of the other results were omitted from the sample, so hits are more common in it than they were.

SMILES	KDM5B inh
Cc1cccc(-c2ncc(CN(C)Cc3cccc4ncccc34)cn2)c1	i
Cc1ccc(-c2cnc(CCC(=O)NCCN3CCOCC3)o2)cc1C	i
COCc1nc2nccc(-c3ccc(OC)cc3)n2n1	i
COc1ccc(C(=O)N2CCCn3cc(-c4ccccc4F)nc32)cn1	i
CCC1Oc2ccc(NC(=O)COc3ccccc3)cc2CN(C(CC)c2ccccc2)C1=O (stereo unspecified)	i
S=C(Nc1cccc2ccccc12)N[C@H]1CO[C@H]2[C@@H]1OC[C@H]2OCc1ccccc1	35µM
Cc1ccc(-c2ccc3nnc(CNC(=O)c4ccco4)n3n2)cc1C	22µM
CC(C)(C)n1cc(-c2cc(C(=O)N3C[C@H]4CC[C@H]3C4)c3ccccc3n2)cn1	31.6µM
O=C(NCCCN1CCCCC1)c1cccnc1N1CC2CC(C1)[C@H]1CCCC(=O)N1C2 (stereo partly specified)	28.2µM
CNS(=O)(=O)c1ccc(CCC(=O)Nc2nc(C)c(C)s2)cc1	i
O=C(Nc1ccccc1)N1CCc2nc(-c3ccc(Cl)cc3)nc(-c3ccccc3)c2C1	i
COc1cc(Br)c(C(N)C(=O)O)cc1OC (stereo unspecified)	i
COc1cc(C(=O)NC2CCN(c3cc(-c4ccccc4)[nH]n3)CC2)cc(OC)c1OC	i
Cn1nc(C(=O)OCC(=O)c2c[nH]c3ccccc23)c2ccccc2c1=O	i
Cc1oc(-c2ccccc2)nc1CC(=O)Nc1ccccc1Cl	i
O=C(c1ccc(F)cc1)[C@@H]1[C@H]2C(=O)[C@@H]3OC[C@@H](O3)[C@@H]12	i
COc1ccc(CNC(=O)c2cc(Cl)ccc2O)cc1OC	i
COc1ncccc1-c1nccc2c(=O)cc(N(C)C3CCOCC3)oc12	i
CC1(C(=O)N2CCC(c3ccccc3)CC2)CCc2cnc(N3CCOCC3)nc21 (stereo unspecified)	32µM
CC(C)Oc1ccc(CN2CCC(CO)(CN3CCCC3)CC2)cc1Cl	i
COc1ccc(C)cc1CC(=O)NCc1nnc2ccccn12	i
O=C(NCCc1ccc(Cl)cc1)c1nc2sccn2c1Br	i
CCOc1ccc(NC(=O)COc2ccc(CC)cc2)c2cccnc12	i
COc1ccc(-c2ccc(Cn3ccnc3)cn2)c2ccc(C)nc12	25.1µM
COc1cncc(-c2cn(C)c(=O)n3cc(CNc4ccccc4)nc23)c1	i
SMILES	KDM5B inh
CCCOc1nc2ccccc2nc1C(C#N)C(=O)NCc1ccccc1 (stereo unspecified)	i
CSc1ccc(Cl)c(C(=O)Oc2cccc(Cl)c2Cl)c1	i
S=C(Nc1ccccc1)N[C@H]1CO[C@H]2[C@@H]1OC[C@@H]2Nc1nccc(-c2ccco2)n1	25µM
COC(=O)c1ccccc1NC(=O)CC1Sc2ccccc2NC1=O (stereo unspecified)	i
Cc1ccc2nc(-c3ccccc3)cc(C(=O)N3CCN(C(=O)c4ccco4)CC3)c2c1	i
N#Cc1ncn(CC(=O)NCC(=O)Nc2ccccc2Br)n1	i
CCOC(=O)c1c(S(=O)(=O)Nc2ccc(OC)c(Cl)c2)c(C)n(C)c1C	i
COc1ccccc1-c1cc(-c2cccs2)nc2c(C)noc12	35µM
O=C(NCc1ccnc2[nH]ccc12)c1cncc(Br)c1	i
COc1ccccc1NC(=O)CSCc1ccc(Cl)c(Cl)c1	i
COc1ccc(-c2noc([C@@H]3CCCN3C(=O)c3ccc(OC)c(OC)c3)n2)cc1	i
O=C(NCc1nnc2ccc(-c3ccc(Cl)cc3)nn12)c1ccc(F)c(F)c1	32µM
COc1ccc(-c2nn(C)c(=O)c3ccccc23)cc1NC(=O)c1ccccc1Cl	i
O=C(NC(c1ccccc1)c1cccs1)c1ccccc1 (stereo unspecified)	i
Cc1ccc(-c2noc([C@@H]3CCCN3C(=O)c3cnccn3)n2)cc1	i
Cc1cc(C)n(-c2nc3ccccc3nc2N2CCN(S(=O)(=O)c3ccc(C)c(C)c3)CC2)n1	i
COC(=O)C1CCN(C(=O)Cn2nc(-c3cccs3)c3ccccc3c2=O)CC1	i
Cc1nc(C#N)c(N2CCN(C(=O)CN(C)C3CCCCCC3)CC2)o1	i
COc1ccc(-c2nc3cnccn3c2NCCC(=O)N2CCCC(C)C2)cc1 (stereo unspecified)	28.2µM
Cc1nc(CCC(=O)NCc2cc(Cl)cc3c(C)c(-c4ccccc4)[nH]c23)n[nH]1	25.1µM
COc1ccc(NC(=O)c2ccc3c(c2)OCCCO3)cn1	i
CN(CCCNC(=O)c1ccccc1)CC(F)(F)F	i
COc1cccc(NC(=O)Cn2c(N3CCc4ccccc4C3)nc(C)cc2=O)c1	11µM
COc1cccc(-c2cc3c(=O)n(CCNC(=O)c4ccc(C(C)(C)C)cc4)ccn3n2)c1	25µM
CCN(CC)Cc1nc(C2(O)CCN(Cc3ccccc3C(F)(F)F)CC2)cs1	i
SMILES	KDM5B inh
CCCCNC(=O)c1nn(-c2ccc(C)cc2)c(=O)n(C)c1=O	i
Cc1ccc2c(C(=O)NCc3cccc(Cl)c3)cc(NC(=O)C(C)C)cc2n1	25µM
Cc1ccc(C)c(Nc2ncnc3sccc23)c1	i
O=C(c1cc(Br)cn2ccnc12)N1CCCC1	35µM
COc1cccc(-c2cc3c(=O)n(CCNC(=O)C4CCCCC4)ccn3n2)c1	i
NC(=NCc1ccccc1)NCCN1CCN(Cc2ccccc2)CC1	i
COc1ccc(-c2ccnc3nc(CCc4ccccc4)nn23)cc1OC	22µM
CCc1ccc2nc(-c3ccnn3CC)cc(C(=O)O)c2c1	i
O=C(O)CCOc1ccc(Cl)cc1	i
FC(F)(F)c1cccc(OCc2noc(-c3ccsc3)n2)c1	i
COc1ccc(NC(=O)c2ncoc2-c2ccc(C)o2)cc1Cl	i
O=C(CSc1nc2ccccc2o1)Nc1cccc(Cl)c1	i
CC(C)c1ccc(NS(=O)(=O)c2c[nH]c3ccc([N+](=O)[O-])cc23)cc1	i
COc1ccc(C(=O)N2CC[C@@H](CC(=O)O)[C@@H](CCN3CCCCC3)C2)cc1	i
COc1ccc(CNC(=O)Cn2ccn3nc(-c4ccc5c(c4)OCO5)cc3c2=O)cc1	i
COc1ccc(N(C)C(=O)c2cc(C)nc3ccccc23)cc1OC	i
CCOC(=O)c1ccc(NC(=O)N2CCN(Cc3nc(-c4ccccc4)oc3C)CC2)cc1	i
CC(C)OC(=O)N1CCC(COc2ccc3c(cnn3CCC(=O)O)c2)CC1	i
COc1ccc(CCc2nc3nccc(-c4ccccc4)n3n2)cc1OC	i
CCCOC1CCCN(C(=O)c2ccc3nc(-c4ccc(F)cc4)cn3c2)C1 (stereo unspecified)	28µM
CCC(C)NC(=O)CNC(=O)c1nn(-c2ccc(OC)cc2)c(=O)c2ccccc12 (stereo unspecified)	i
COCc1ccc2c(c1)c(OC(C)(C)C(=O)Nc1ccn(C)n1)nn2Cc1cccc(OC)c1	i
Cc1c(CCC(=O)N2CCCC2)c(=O)oc2cc(O)ccc12	i
O=C(OCc1ccc(I)cc1)c1ccc([N+](=O)[O-])cc1	i
CCCc1nc(C(=O)NC(c2ccc(OC)nc2)C2CC(O)C2)cs1 (stereo unspecified)	i
SMILES	KDM5B inh
COc1ccc(NC(=O)NCc2nc(-c3ccc(OC)cc3)oc2C)cc1	i
CC(C)c1cc(C(=O)Nc2ccc(NC(N)=O)cc2)c2ccccc2n1	i
Cc1cc(C(=O)NCc2c[nH]c3ncccc23)ccc1Cl	i
CCCn1nc(C(=O)OCc2nnc(-c3ccccc3)o2)c2ccccc2c1=O	i
COC(=O)c1ccc(Oc2coc3cc(OCc4ccccc4)ccc3c2=O)cc1	i
O=C1COc2ccc(-c3ccccc3)nc2CN1CCOc1ccccc1	i
Cc1cc2c(cc1S(=O)(=O)N1CCC(C(=O)N3CCCC3)CC1)OCC(=O)N2	i
CCOC(=O)N(C)CC(=O)NC1CCCC1	i
Cc1cc(C(=O)OCC(=O)NC(c2ccccc2)c2ccccc2)c2ccccc2n1	i
CC(C)CCC(C)NC(=O)Cc1coc(-c2ccccc2)n1 (stereo unspecified)	i
